# According to PubChem BioAssay AID629 (Emory University Molecular Libraries Screening Center, 2007):
# About 1,400 (1.6%) of roughly 86,000 compounds were called active. No stated cut-off is given here; in the data, active means inhibition above about 50%; inactive means the rest. This excerpt belongs to a sample that is enriched for actives.
# Molecular target: Estrogen receptor (Homo sapiens) (UniProt P03372)
# Assay: ERα–SRC-1 coactivator interaction inhibitors, primary screen, biochemical, TR-FRET, ERα LBD, estradiol-bound (AID 629);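 further: 0% = receptor plus peptide control and 100% = peptide only without receptor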
# Conditions: TR-FRET ER-alpha LBD / SRC-1 peptide, at 25.6 µM, hits give high values
# Estrogen receptor (Homo sapiens), sequence (P03372 whole entry, looked up, the tested form may be a part): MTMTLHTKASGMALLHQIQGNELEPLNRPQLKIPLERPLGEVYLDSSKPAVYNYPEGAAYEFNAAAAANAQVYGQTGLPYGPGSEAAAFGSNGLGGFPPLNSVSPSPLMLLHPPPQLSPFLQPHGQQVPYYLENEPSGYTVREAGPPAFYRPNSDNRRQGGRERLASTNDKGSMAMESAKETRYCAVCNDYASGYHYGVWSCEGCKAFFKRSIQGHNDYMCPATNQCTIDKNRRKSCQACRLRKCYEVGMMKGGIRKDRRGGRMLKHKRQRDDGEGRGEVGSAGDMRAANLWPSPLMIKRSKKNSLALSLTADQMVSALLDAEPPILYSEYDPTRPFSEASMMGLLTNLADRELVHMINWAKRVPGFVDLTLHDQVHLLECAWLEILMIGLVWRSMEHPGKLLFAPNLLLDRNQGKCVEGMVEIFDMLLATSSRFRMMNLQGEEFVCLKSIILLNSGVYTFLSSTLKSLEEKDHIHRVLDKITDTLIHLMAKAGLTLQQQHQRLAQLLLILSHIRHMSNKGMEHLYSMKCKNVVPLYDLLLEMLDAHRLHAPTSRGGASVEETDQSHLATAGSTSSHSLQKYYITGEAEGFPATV
row,SMILES,inhibition
1,COc1ccc(Cl)cc1C(=O)Nc1ccc(N(C)C(C)=O)cc1,9.29% (inactive)
2,CCO/C([O-])=N/c1c[n+](N2CCOCC2)no1,51.1% (active)
3,Cc1nc(C)c(C(=O)Nc2cccc(C)c2C)o1,23.7% (inactive)
4,O=C(c1cc2c(s1)CCC2)N1CCN(c2ccccc2)CC1,67.9% [fluorescence artefact?] (active)
5,Cc1nc(-c2ccc(NC(=O)c3cccs3)cc2)cs1,-16.8% (inactive)
6,CCCCCCc1cc2cc(-c3nnc(-c4ccccc4)o3)c(=O)oc2cc1O,53.5% (active)
7,COC(=O)CSc1nc(C)c2ccc(OC)cc2n1,-6.48% (inactive)
8,Cc1ccc(Cn2c(C)nc3c(c2=O)c2nc4ccccc4nc2n3Cc2ccco2)cc1,45.1% (inactive)
9,CS(=O)(=O)c1ccc2c(c1)SC1=NC(=O)/C(=C/c3ccco3)C(=N)N12,82.8% [fluorescence artefact?] (active)
10,CC1CCc2c(sc(NC(=O)c3ccc(Cn4cc(Br)cn4)o3)c2C(N)=O)C1 (centres undefined),50.6% (active)
11,CC(C)(C)c1cc(=O)n2c(nc3ccccc32)[nH]1,11.3% (inactive)
12,CS(=O)(=O)N(CC(=O)N1CCN(Cc2ccc3c(c2)OCO3)CC1)c1ccc2c(c1)OCO2,2.04% (inactive)
13,CC1(c2ccccc2Cl)NC(=O)N(CC(=O)NC(=O)NCc2ccco2)C1=O (centres undefined),9.78% (inactive)
14,COc1ccc(-c2nnc(SCc3cccnc3)o2)cc1,-6.1% (inactive)
15,COCCn1c(SCc2nnc(-c3ccc(OC)c(OC)c3)o2)nc2sc3c(c2c1=O)CCC3,-16.5% (inactive)
16,Cc1cccc(NC(=O)CSc2nnc(-c3ccco3)o2)c1,-9.42% (inactive)
17,Cc1cc(N2CCN(S(=O)(=O)c3ccc(C)c(C)c3)CC2)c2ccccc2n1,16.1% (inactive)
18,Cc1nc(N2CCN(c3ncccn3)CC2)c2oc3ccccc3c2n1,54.3% [fluorescence artefact?] (active)
19,COc1ccc(CN(C(=O)CSc2nnc(-c3ccc(OC)c(OC)c3)o2)c2ccc(F)cc2)cc1,-6.76% (inactive)
20,COC(=O)c1cccc(N(C(=O)c2ccco2)C(C(=O)NC2CCCC2)c2ccco2)c1 (centres undefined),-14.6% (inactive)
21,CCOC(=O)c1ccc2c(c1)nc(SCC(=O)NC(C)C)n2CC,26.4% (inactive)
22,CCOc1cc(N2CCOCC2)c(OCC)cc1NC(=O)COc1cccc2cccnc12,94.2% [fluorescence artefact?] (active)
23,C=C(C)CNC(=S)/N=c1\scc(C)n1CC,64.7% [fluorescence artefact?] (active)
24,CCOc1ccc(-c2nnc(-c3ccco3)o2)cc1,-0.96% (inactive)

row,SMILES,inhibition
1,O=C1CCCc2nn(-c3ccccc3)nc21,-5.5% (inactive)
2,O=C(NCc1ccccc1)[C@@H]1CSC2c3ccccc3C(=O)N21 (some centres undefined),6.25% (inactive)
3,O=C(CCn1c(SCC(=O)c2ccccc2)nc2ccccc2c1=O)NCc1ccc(F)cc1,47.2% (inactive)
4,O=c1nc2s/c(=C\c3ccco3)c(=O)n2nc1Cc1ccccc1,28.7% (inactive)
5,Cc1cccc(N2CCN(C(c3ccc(N(C)C)cc3)c3nnnn3C(C)(C)C)CC2)c1C (centres undefined),1.11% (inactive)
6,CC1Cc2ccccc2N1C(=O)CSc1nc2ccccc2o1 (centres undefined),-8.05% (inactive)
7,C/C=C/C(=O)Nc1nnc(C(C)C)s1,-19.7% (inactive)
8,CC(C)(C)n1nnnc1C(c1ccc(Cl)cc1)N1CCSCC1 (centres undefined),-5.89% (inactive)
9,c1ccc(-c2nc(NCc3ccco3)c3ccccc3n2)cc1,2.5% (inactive)
10,Cc1ccnc(N2C(=O)c3ccccc3C2Nc2ccc3c(c2)OCCO3)c1 (centres undefined),1.59% (inactive)
11,Cc1ccc(CN(C(=O)c2sc3ccccc3c2Cl)C2CCS(=O)(=O)C2)cc1 (centres undefined),6.88% (inactive)
12,COC(=O)c1[nH]c2ccccc2c1NC(=O)CN1CCCc2ccccc21,66.9% [fluorescence artefact?] (active)
13,CCN(CC)CC(=O)c1c[nH]c2ccc(OC)cc12,-8.61% (inactive)
14,O=C(Cn1nnc(-c2ccc3c(c2)OCO3)n1)NCc1ccco1,41.7% (inactive)
15,CCc1nnc(NC(=O)CCC(=O)NCc2ccccc2OC)s1,-1.4% (inactive)
16,CCOC(=O)N1CCN(C(=O)c2cc3c(ccc4ccccc43)oc2=O)CC1,-9.07% (inactive)
17,Cc1nc2sc(C(c3ccco3)N3CCOCC3)c(O)n2n1 (centres undefined),-24% (inactive)
18,O=C(Cc1cccc2ccccc12)Nc1ccc2oc(-c3ccccc3)nc2c1,-1.24% (inactive)
19,Cc1cc(NC(=O)CSc2nc(C(C)C)nc3sc4c(c23)CCC(C)C4)no1 (centres undefined),-14.6% (inactive)
20,CC(=O)C1=C(C)NC(C)=C(C(C)=O)C1c1cn(-c2ccccc2)nc1-c1cccs1,-18.1% (inactive)
21,O=C1/C(=C/c2cccs2)CCc2ccccc21,5.05% (inactive)
22,CCS(=O)(=O)c1ccc2oc(SCC(=O)N3c4ccccc4CC3C)nc2c1 (centres undefined),14% (inactive)
23,CS(=O)(=O)N(CC(=O)NCc1ccco1)c1ccc2c(c1)OCO2,53.8% (active)
24,Cc1ccc(NC(=O)CSCC(=O)N2CCOCC2)cc1,-2.74% (inactive)

row,SMILES,inhibition
1,O=C(COC(=O)c1ccc(S(=O)(=O)N2CCc3ccccc3C2)cc1)NC(=O)NCc1ccco1,10.1% (inactive)
2,COc1ccc(N2CCN(C(=O)CSc3nc4cc(OC)c(OC)cc4cc3C#N)CC2)cc1,51.1% [fluorescence artefact?] (active)
3,COc1ccc(-n2c(SCC(=O)Nc3sc4c(c3C#N)CCCC4)nnc2-c2ccc(O)cc2)cc1,78.5% [fluorescence artefact?] (active)
4,Cc1ccc2nc(SC(C)C(=O)NCc3ccco3)[nH]c2c1 (centres undefined),0.42% (inactive)
5,CCOc1cc(N2CCOCC2)c(OCC)cc1NC(=O)COC(=O)[C@H](Cc1c[nH]c2ccccc12)NC(C)=O,-11.8% (inactive)
6,CCC(c1nnnn1C(C)(C)C)N(Cc1cc2cccc(C)c2n2nnnc12)C1CCCC1 (centres undefined),-3.95% (inactive)
7,O=C(Nc1ccc2oc(-c3ccc4ccccc4c3)nc2c1)c1cccs1,55% (active)
8,COc1cccc(-c2nn(C)c3sc(C(=O)N4CCN(c5ccccc5)CC4)cc23)c1,6.81% (inactive)
9,CCc1nc2oc3ccccc3c(=O)c2c(=O)n1Cc1ccc(OC)cc1,21% (inactive)
10,CCOC(=O)C1=C(C)NC(SC)=NC1c1ccccc1 (centres undefined),-2.42% (inactive)
11,Cc1cc(NC(=O)CCC(=O)N(CC(=O)NCC2CCCO2)c2ccccc2C)no1 (centres undefined),26% (inactive)
12,COc1ccccc1N1CCN(C(=O)c2cn(-c3ccccc3)nc2-c2cccnc2)CC1,0.39% (inactive)
13,CCCc1noc2c1/C(=N\O)CCC2,-11.6% (inactive)
14,CC1=C(C(=O)Nc2ccccc2)C(c2ccco2)C(C#N)=C(SCC(N)=O)N1 (centres undefined),-3.05% (inactive)
15,Cc1cc2c(c(=O)n1Cc1ccco1)C(c1ccccc1)C(C#N)=C(N)O2 (centres undefined),-11.1% (inactive)
16,COc1ccc(-c2noc(-c3ccc(C)cc3)n2)cc1,-13.3% (inactive)
17,Oc1c(C(c2ccccn2)N2CCOCC2)ccc2cccnc12 (centres undefined),70% [fluorescence artefact?] (active)
18,Cc1cccc(-c2noc(-c3ccc(F)cc3)n2)c1,-21.4% (inactive)
19,O=C(NCc1ccco1)c1cnn2c(C(F)(F)F)cc(-c3ccco3)nc12,6.58% (inactive)
20,CCOc1nc(-c2ccc(OC)cc2)ccc1-c1noc(-c2cc(OC)c(OC)c(OC)c2)n1,9.34% (inactive)
21,COc1ccc(-c2nnc(SCC(=O)c3ccco3)n2-c2ccccc2)cc1,11% (inactive)
22,Cn1c(=NC(=O)C2CC2)sc2cc(F)cc(F)c21,-0.62% (inactive)
23,COC(=O)c1cc2nc(-c3ccccc3)cc(C(F)(F)F)n2n1,-12% (inactive)
24,COc1ccc(S(=O)(=O)N/N=C\c2ccc(OC)c(COc3ccc(C)cc3[N+](=O)[O-])c2)cc1,17.7% (inactive)

row,SMILES,inhibition
1,CNC(=O)c1c(NC(=O)c2ccc(S(=O)(=O)N3CCOCC3)cc2)sc2c1CCC2,94.5% [fluorescence artefact?] (active)
2,COc1ccc(C(=O)Nc2nc(-c3ccc(S(=O)(=O)N4CCOCC4)cc3)cs2)cc1,3.26% (inactive)
3,COCCCn1c(Cc2csc(Nc3cccc(Cl)c3)n2)nnc1SCC(=O)OC1CCCCC1,67.4% [fluorescence artefact?] (active)
4,CCOC(=O)c1c(NC(=O)c2ccc(Br)o2)sc2c1CCCC2,7.77% (inactive)
5,Cc1cccn2c(=O)c(/C=C(\C#N)S(=O)(=O)c3ccc(Cl)cc3)c(N3CCC(C(N)=O)CC3)nc12,-0.02% (inactive)
6,Cc1cc(C)n(-c2nnc(C)n2NC(=O)c2cccc(Cl)c2)n1,-8.09% (inactive)
7,COc1ccc(C)c2sc(=NC(=O)c3ccc(C#N)cc3)n(C)c12,79.7% [fluorescence artefact?] (active)
8,COC(=O)c1cc(OC)ccc1-c1ccc(OC)cc1,-2.99% (inactive)
9,CNc1nc(SC)nc(N(C#N)CC(=O)OC)n1,-12.1% (inactive)
10,O=C(Nc1ccc(Oc2ccccc2)cc1)c1ccco1,0.33% (inactive)
11,O=C(CN1CCN(S(=O)(=O)/C=C/c2ccccc2)CC1)NC(=O)NCc1ccco1,55% [fluorescence artefact?] (active)
12,CCCc1ccc(-c2csc(NC(=O)Cc3cccs3)n2)cc1,7.36% (inactive)
13,CCN(CC)C(=O)CN(c1cccc(OC)c1)S(=O)(=O)c1ccc(C)cc1,0.16% (inactive)
14,O=C(CCC(=O)c1cccs1)NCc1ccccc1,3.23% (inactive)
15,COC(=O)c1cn(-c2ccccc2)nc1-c1cccnc1,1.49% (inactive)
16,CC(=O)C1=C(C)NC(=O)NC1c1cc(Br)ccc1OCC#N (centres undefined),-10.9% (inactive)
17,O=C(Nc1ccc2c(c1)OCCO2)C(c1ccc(F)cc1)N1CCCCC1 (centres undefined),1.74% (inactive)
18,Cc1nnc2sc(-c3ccco3)nn12,0.95% (inactive)
19,CSc1ccc(S(=O)(=O)NC2CCCCC2)cc1,6.27% (inactive)
20,CCN1CCN(C(c2cccnc2)c2cc(Cl)c3cccnc3c2O)CC1 (centres undefined),65.6% [fluorescence artefact?] (active)
21,O=C(Cn1cc(C(=O)c2cccs2)c2ccccc21)NCc1cccs1,4.67% (inactive)
22,O=C(N/N=C\c1cccc(Br)c1)c1ccccc1-n1cccc1,-1.04% (inactive)
